Laboratory results: PubChem BioAssay AID1452 (National Center for Advancing Translational Sciences (NCATS), 2008)
Hit rate of the full screen: of about 150,000 compounds, about 190 (0.13%) were called active. Not shown: some 2% with an inconclusive outcome. The entries come from a sample that favours actives as a whole. A number with no mark means an inactive call. Calls come from the whole dose curve; as a rule, active = well fitted inhibition curve with a large enough effect; inconclusive = small, poorly fitted or top-dose-only effect; inactive = flat fitted curve, though single readings scatter.

Target: Polyunsaturated fatty acid lipoxygenase ALOX12 (Homo sapiens) (UniProt P18054)
Assay: qHTS Assay for Inhibitors of 12-hLO (12-human lipoxygenase); note: nearly all actives have a fitted effect of over 55% in size
Settings: purified 12-hLO, xylenol orange hydroperoxide absorbance; series mostly up to 57.1 µM; activity change, negative = inhibition: at the top concentration
Description: Assay Provider: Holman, T.R., University of California, Santa Cruz Screening Center PI: Austin, C.P. Screening Center: NIH Chemical Genomics Center [NCGC] Human lipoxygenase 12hLO is a member of the closely related lipoxygenase family of enzymes which catalyze the site-specific oxidation of arachidonic acid to various hormone precursor molecules and as such is a candidate for drug development in a variety of disease areas, such as cancer and inflammation. Inhibition of 12hLO activity was screened by utilizing arachidonic acid as a substrate. The extent of hydroperoxide product formation was measured by a secondary chromogenic reaction in which xylenol orange (XO, Sigma-Aldrich, cat. number 39,818-7) reacts with the ferric ions produced from the reaction between the hydroperoxide and ferrous ions. The Fe(III)-XO complex is characterized with red-shifted absorbance at 560 nm. A purified preparation of human 12hLO was supplied by Professor Ted Holman, University of California, Santa Cruz.
Assay Protocol: Buffer: 25 mM Hepes pH 7.0, 0.01% Triton X-100. Reagents/Controls: Buffer in columns 3 and 4 as negative control (no enzyme). Substrate solution: 40 uM arachidonic acid (Sigma-Aldrich, St. Louis, MO) final concentration dispensed throughout the plate. Enzyme: 150 nM 12hLO final concentration in columns 1, 2, 5-48. Column 1 is neutral (100% activity). Column 2 contained pin-transferred titration of NDGA (nordihidroguaiaretic acid, Sigma-Aldrich, N 5023, top concentration 20 mM in DMSO, then 1:3 dilution in duplicate). (Dilution factor: 23 nL into 4 uL.) Chromogenic detection reagent (divalent iron/xylenol orange, Fe-XO): 200 uM xylenol orange plus 300 uM ferrous ammonium sulfate prepared freshly in 50 mM sulfuric acid. Assay Steps: Three uL of enzyme were dispensed to 1536-well Greiner black clear bottom plates. Compounds and controls (23 nL) were transferred via Kalypsys PinTool. The plates were incubated for 15 min at room temperature, and then 1 uL of substrate solution was added to start the reaction. After room temperature incubation for 30 minutes, 4 uL of Fe-XO solution was added to each well and the plates were incubated for 30 min. The absorbance at 405 and 573 nm were measured using ViewLux (Perkin-Elmer) High-throughput CCD imager and absorbance protocol settings. The 573-to-405 absorbance ratio was used to compute reaction progress.
% is set by controls: 0 for no effect and ±100 for the full control effect.

Sequence of Polyunsaturated fatty acid lipoxygenase ALOX12 (Homo sapiens) (P18054 whole entry, looked up): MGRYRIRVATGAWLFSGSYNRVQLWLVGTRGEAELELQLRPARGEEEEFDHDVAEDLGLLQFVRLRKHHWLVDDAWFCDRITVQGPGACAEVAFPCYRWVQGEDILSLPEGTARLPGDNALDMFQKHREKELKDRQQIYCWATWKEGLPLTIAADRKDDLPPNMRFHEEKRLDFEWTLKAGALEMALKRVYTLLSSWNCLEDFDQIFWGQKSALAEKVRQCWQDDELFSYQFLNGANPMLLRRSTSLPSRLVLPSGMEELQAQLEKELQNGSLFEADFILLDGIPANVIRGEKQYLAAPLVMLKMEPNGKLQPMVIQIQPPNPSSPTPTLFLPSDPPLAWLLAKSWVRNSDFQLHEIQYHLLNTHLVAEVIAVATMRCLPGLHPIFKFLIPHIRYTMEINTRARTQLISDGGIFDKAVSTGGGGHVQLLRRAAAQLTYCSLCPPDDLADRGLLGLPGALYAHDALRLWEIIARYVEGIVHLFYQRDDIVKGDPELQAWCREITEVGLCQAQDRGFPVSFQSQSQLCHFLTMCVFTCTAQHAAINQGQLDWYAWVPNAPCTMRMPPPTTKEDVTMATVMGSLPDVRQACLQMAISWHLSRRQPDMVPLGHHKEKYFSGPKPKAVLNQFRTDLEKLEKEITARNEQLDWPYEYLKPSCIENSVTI

SMILES | activity change, negative = inhibition
CCCCCCCC[n+]1cccc(C(=O)N2c3c(nc(N)[nH]c3=O)NC(C)C2C)c1 (centres undefined) | -3.59%
CCOC(=O)c1c(NC(=O)C(C)Sc2c[nH]c3ccccc23)sc2c1CCC2 (centres undefined) | -1.99%
CC1=C(C/C=C(\C)CCCC(C)CCCC(C)CCCC(C)C)C(=O)c2ccccc2C1=O (centres undefined) | -5.67% [at 0.00818 µM]
CC(=O)c1c(N2CCN(c3ccc(F)cc3)CC2)nc(=S)n(-c2ccccc2)c1C | -1.83%
CCCCc1cc2c(s1)CCCC/C2=N/O | -1.86%
CCOc1cc(/C=N/NC(=O)OC)ccc1OCCSc1ccc(Cl)cc1 | -0.0265%
CC1(OC(=O)c2ccc(Cl)nc2)C(=O)Cc2cc(-c3ccsc3)ncc2C1=O (centres undefined) | -0.498% [at 11.4 µM]
CCOc1ccc(N2C(=O)/C(=C/c3ccc(C)o3)N(C)C2=S)cc1 | -4.46%
COC(=O)c1c(NC(=O)CN2C(=O)NC(CCc3ccccc3)C2=O)sc2c1CCCCC2 (centres undefined) | -1.26%
COC(=O)C1=NNC2(c3ccc(C)cc3)C(=O)N(c3cccc(C)c3C)C(=O)C12 (centres undefined) | 0.273%
COc1ccc(-n2c(=S)[nH]c3sc4c(c3c2=O)CCc2ccccc2-4)cc1 | 1.84%
Cc1ccc(S(=O)(=O)N2CCC(=O)N([C@H](COCc3ccccc3)Cc3ccccc3)CC2)cc1 | 0.261% [at 0.00818 µM]
COc1ccc(CCNC(=O)/C(C#N)=C2\N=C(NC(=O)c3cccs3)c3ccccc32)cc1 | 0.415%
CC(=O)CCC(=O)c1ccc2ccccc2c1 | -1.87%
COc1ccc(-c2c(C)cc3oc(=O)cc(-c4ccccc4)c3c2C)cc1OC | -1.07% [at 0.00818 µM]
Cc1ccc(C)c(NC(=S)NNC(=O)c2csc(C)c2)c1 | 3.02%
CCOc1ccc(-c2n[nH]c(=S)n2/N=C/c2cc3c(cc2[N+](=O)[O-])OCO3)cc1 | -5.47%
COc1cc2c(cc1NC(=O)COC(=O)/C=C/c1ccccc1)oc1ccccc12 | 0.678%
CCCc1cc(-c2n[nH]c(=S)n2Cc2ccccc2)cs1 | -10.4%
Cc1cc(C)cc(OCC(=O)NNC(=O)CCN2C(=O)c3ccccc3C2=O)c1 | -4%
O=C(/C=C/c1ccc([N+](=O)[O-])cc1)NCCSCc1ccco1 | -1.35%
O=C(CNCc1ccc(F)cc1)Nc1ccccc1-c1ccccc1 | -0.876%
Cc1[nH]n(-c2ccccc2)c(=O)c1/C=N/NC(=O)c1ccoc1C | -1.41%
C=CCN(c1ccc(C(=O)Nc2cc(C)cc(C)c2)cc1)S(C)(=O)=O | -4.04%
O=C(CSc1ccccc1)Nc1nnc(/C=C/c2ccccc2)s1 | 2.65%

SMILES | activity change, negative = inhibition
COCCCNC(=S)NC(=O)c1ccccc1 | -6.12%
COc1cccc(C(=O)Nc2cc3c(cc2Br)OCCCO3)c1 | -0.158%
C=CCN1c2ccccc2[C@]23C[C@@H](C(=O)OC)N(S(=O)(=O)c4ccc([N+](=O)[O-])cc4)C2=NC(C(=O)OC)=C(C(=O)OC)[C@H]13 | -1.48% [at 11.4 µM]
Cc1cccc(N2CCN(C(=O)/C=C/c3ccco3)CC2)c1C | -3.72%
O=C1OCCN1C(=O)[C@H]1[C@H](c2ccc(Cl)cc2)C(c2cccc(Cl)c2)=NN1c1ccc(Br)cc1 | -6.33% [at 0.00818 µM]
O=C1OCCN1C(=O)[C@H]1[C@H](c2ccccc2)C(c2ccc(F)cc2)=NN1c1ccccc1 | -8.19% [at 0.00818 µM]
COc1ccc(C2NC(=S)NC3=C2CCc2ccccc23)cc1OC (centres undefined) | -17.3%
CCc1nnc(NC(=O)/C=C/c2ccc(C)o2)s1 | -2.76%
O=C(CN1C(=O)c2cccc3cccc(c23)C1=O)N1CCCCC1 | -0.677%
CCOC(=O)c1c(NC(=O)C2(C)Cc3ccccc3C(=O)O2)sc2c1CCCC2 (centres undefined) | 15.1%
Cc1ccc(NC(=O)Cn2nc(C)c3ccccc3c2=O)c(C)c1 | 2.12%
COc1ccc(Cl)cc1NC(=O)CNc1ccccc1F | -1.57%
O=C(OC1CCOC1=O)c1cccc(S(=O)(=O)Nc2ccc(F)cc2)c1 (centres undefined) | 1.87%
COc1ccc2c(-c3ccccc3)cc(SCC(=O)N(C)C3CCS(=O)(=O)C3)nc2c1 (centres undefined) | -4.74%
COc1ccc(-c2nc3c(c4c2C[C@H](c2ccccc2)OC4)CN(C(=O)C2CC2)CC3)c(C)c1 | -3.7% [at 11.4 µM]
CCOC(=O)C1=C(N)N(c2ccc(C)cc2)C2=C(C(=O)CCC2)C1c1cccs1 (centres undefined) | 1.9%
COc1ccc(CCC(=O)OCC(=O)Nc2ccc(C)c(S(=O)(=O)N(C)C)c2)cc1 | -0.448%
COc1ccc(CCNc2cc(C)nc3c(-c4ccc(Cl)cc4)c(C)nn23)cc1OC | -1.48%
COC(=O)N1C(/C=C/C=C/c2ccc(OC)cc2)=Cc2ccccc2C1CC(C)=O (centres undefined) | 1.56% [at 11.4 µM]
COC(=O)/C(C#N)=C/c1occc1C | -1.5%
COC(=O)C1=C(C(=O)OC)[C@@H]2Nc3ccccc3[C@@]23C[C@@H](C(=O)OC)N(S(=O)(=O)c2ccc([N+](=O)[O-])cc2)C3=N1 | -6.39% [at 11.4 µM]
O=C1OCCN1C(=O)[C@H]1[C@H](c2ccc(F)cc2)C(c2ccccc2)=NN1c1ccc(Br)cc1 | -8.73% [at 0.00818 µM]
O=[N+]([O-])c1ccccc1SNc1ccccn1 | 2.54%
CNC(=O)NC(=O)C(OC(=O)c1cccc(S(=O)(=O)N2CCCCC2)c1)c1ccccc1 (centres undefined) | 2.13%
